Results from PubChem BioAssay AID1159580 (chemical genetic matrix, 2015).
Where “and” joins values, the source holds several entries; their conditions need not be identical. Identical values can stand only once. About 2,000 (36%) of roughly 5,500 compounds were called active. Inconclusive results (about 18%) are left out. Cut-off read from the data, not from the text of the source: active = normalized growth mostly below about 0.91 (no sharp cut-off); inconclusive = no clear call, values can overlap the other calls; inactive = mostly above about 0.92. Some of the results follow.

Assay: chemical genetic growth profiling, strain panel (AID 1159580);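 note: tested at 20 µM; growth read once vehicle control cultures reached saturation at 30 °C; 1 = growth at the plate median or of vehicle wells; lower values mean less growth of the strain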
Details: S. cerevisiae deletion strains, growth OD

Measured: normalized growth

O=C1C=CC2=C3c4cc(O)c(O)cc4CC3(O)COC2=C1O (centres undefined)
inactive: locus YAL021C, strain ccr4, active compounds read low 0.933 | locus YAL026C, strain drs2, active compounds read low 0.945 | locus YAL030W, strain snc1, active compounds read low 1.02 | locus YBL061C, strain skt5, active compounds read low 0.993 | locus YBR009C, strain hhf1, active compounds read low 0.999 | locus YBR021W, strain FUR4, active compounds read low 1.04 | locus YBR023C, strain chs3, active compounds read low 0.949 | locus YBR171W, strain sec66, active compounds read low 1.06 | locus YBR229C, strain ROT2, active compounds read low 0.996 | locus YBR231C, strain swc5, active compounds read low 0.929 | locus YBR279W, strain paf1, active compounds read low 0.964 | locus YCL011C, strain gbp2, active compounds read low 1.02 | locus YCL016C, strain dcc1, active compounds read low 1.01 | locus YCL029C, strain bik1, active compounds read low 1.04 | locus YCL061C, strain MRC1, active compounds read low 1.01 | locus YCL069W, strain vba3, active compounds read low 1.03 | locus YCR088W, strain abp1, active compounds read low 1.05 | locus YDL005C, strain med2, active compounds read low 1.06 | locus YDL035C, strain GPR1, active compounds read low 0.904 | locus YDL040C, strain nat1, active compounds read low 1.04 | locus YDL074C, strain BRE1, active compounds read low 0.898 | locus YDL101C, strain DUN1, active compounds read low 0.946 | locus YDL134C, strain PPH21, active compounds read low 0.942 | locus YDL185W, strain tfp1, active compounds read low 0.997 | locus YDL192W, strain arf1, active compounds read low 0.998 | locus YDR001C, strain nth1, active compounds read low 1.04 | locus YDR101C, strain arx1, active compounds read low 1.06 | locus YDR137W, strain rgp1, active compounds read low 0.972 | locus YDR159W, strain sac3, active compounds read low 1.13 | locus YDR195W, strain ref2 1.11 | locus YDR297W, strain sur2, active compounds read low 1.01 | locus YDR318W, strain mcm21, active compounds read low 1.01 | locus YDR334W, strain swr1, active compounds read low 0.992 | locus YDR335W, strain msn5, active compounds read low 1.01 | locus YDR388W, active compounds read low 1.03 | locus YDR392W, strain spt3, active compounds read low 1.03 | locus YDR502C, strain sam2, active compounds read low 1.01 | locus YEL003W, strain gim4, active compounds read low 1.01 | locus YEL037C, strain rad23, active compounds read low 1.01 | locus YEL061C, strain CIN8 (second series), active compounds read low 1.04 | locus YEL061C, strain CIN8, active compounds read low 0.964 | locus YER015W, strain faa2, active compounds read low 0.99 | locus YER016W, strain bim1, active compounds read low 1.04 | locus YER110C, active compounds read low 1.05 | locus YER111C, strain swi4, active compounds read low 1.01 | locus YER155C, strain BEM2 (second series), active compounds read low 1.03 | locus YER155C, strain BEM2, active compounds read low 1.05 | locus YER167W, strain BCK2, active compounds read low 1.06 | locus YFR010W, strain ubp6, active compounds read low 0.985 | locus YGL078C, strain dbp3, active compounds read low 1.02 | locus YGL086W, strain mad1, active compounds read low 1.02 | locus YGL167C, strain pmr1, active compounds read low 1.03 | locus YGL173C, strain kem1, active compounds read low 0.947 | locus YGL227W, strain vid30, active compounds read low 1.06 | locus YGL240W, strain doc1, active compounds read low 1.11 | locus YGL248W, strain PDE1, active compounds read low 0.934 | locus YGL253W, strain hxk2, active compounds read low 0.959 | locus YGR078C, strain PAC10, active compounds read low 0.957 | locus YGR135W, strain pre9, active compounds read low 0.985 | locus YGR252W, strain gcn5, active compounds read low 0.966 | locus YHR013C, strain ard1, active compounds read low 0.901 | locus YHR030C, strain SLT2, active compounds read low 0.999 and 0.987 | locus YHR079C, strain IRE1 (second series), active compounds read low 1.03 | locus YHR079C, strain IRE1, active compounds read low 1.01 | locus YHR094C, strain hxt1, active compounds read low 1.05 | locus YHR129C, strain ARP1, active compounds read low 0.967 | locus YHR142W, strain chs7, active compounds read low 0.943 | locus YHR200W, strain rpn10, active compounds read low 1.03 | locus YIL066C, strain RNR3, active compounds read low 0.881 | locus YIL073C, strain SPO22, active compounds read low 0.812 | locus YIL125W, strain kgd1, active compounds read low 1.01 | locus YIR030C, strain dcg1, active compounds read low 1.03 | locus YJL092W, strain hpr5, active compounds read low 1.04 | locus YJL095W, strain BCK1 (second series), active compounds read low 1.01 | locus YJL095W, strain BCK1, active compounds read low 0.926 and 1.02 | locus YJL115W, strain asf1, active compounds read low 1.05 | locus YJL129C, strain trk1, active compounds read low 1.09 | locus YJL134W, strain LCB3, active compounds read low 0.999 | locus YJL154C, strain vps35, active compounds read low 1.03 | locus YJL164C, strain tpk1, active compounds read low 0.968 | locus YJL166W, strain qcr8, active compounds read low 0.995 | locus YJL168C, strain set2, active compounds read low 1.01 | locus YJL187C, strain SWE1, active compounds read low 0.986
active: locus YAL013W, strain DEP1, active compounds read low 0.873 | locus YDR069C, strain doa4, active compounds read low 0.896 | locus YDR162C, strain NBP2, active compounds read low 0.789 | locus YGR229C, strain SMI1, active compounds read low 0.557 | locus YHR027C, strain rpn1, active compounds read low 0.908 | locus YJL187C, strain SWE1 (second series), active compounds read low 0.826
